mHTT CaM bind = inhibitors of human mutant huntingtin-calmodulin interaction | inhibition, % at 15 µM | P42858 | 190,000 compounds, 3.6% hits | AlphaScreen His-mHTT/GST-CaM binding, luminescence;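 note: 0% = both proteins with DMSO and 100% = one protein alone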
Pf apPOL block = Pf-apPOL DNA polymerase inhibition | Recombinant Pf-apPOL, molecular beacon fluorescence, 1.5 h | inhibition, % at 10 µM | 210,000 compounds, 0.25% hits
Numbers without * were called inactive; i = inactive; . = no result given. Rows were chosen to be rich in hits. Some 3.6% of all compounds tested hit in one or more screens of this group. Cut-off read from the data, not from the text of the source: active = inhibition above about 50%; inactive = the rest.

SMILES	mHTT CaM bind	Pf apPOL block
COc1ccc(NC(=O)C2CC(=O)NC(Nc3nc(C)c4ccccc4n3)=N2)cc1 (stereo not drawn)	33	-13
O=C(Nc1ccccc1I)c1ccc(Cl)cc1Cl	-5	-4
Cc1cccc(NC(c2ccccc2)c2ccc3ccc(C)nc3c2O)n1 (stereo not drawn)	77*	-1
CC1CCCCC1NC(=O)C1CCN(S(=O)(=O)N2CCCC2)CC1 (stereo not drawn)	1	-12
Cc1[nH]c2ccccc2c1C=Nc1c(-c2ccco2)nc2ccccn12	91*	-3
Cc1nn(C(=O)C(C)N2C(=O)c3ccccc3C2=O)c(C)c1Br (stereo not drawn)	-3	-1
O=C(Cc1ccc(F)cc1)N(CCCn1ccnc1)c1nc2c(Cl)cccc2s1	91*	4
O=C(Cc1cccc(F)c1)N1CCCC(c2ccnc(Nc3cccc(F)c3)n2)C1 (stereo not drawn)	73*	-2
O=C(Cn1[nH]c(-c2ccccc2)cc1=O)Nc1ccc(Cl)cc1	63*	-2
O=C(O)CC(CC(=O)Nc1ccc(C(=O)O)cc1)c1ccccc1 (stereo not drawn)	-5	94*
CCOc1ccc(NC(=O)c2c(NC(=O)CN3CCN(C)CC3)sc3c2CCC3)cc1	1	-6
C#CC(C)(CC)OCC(O)CN1CCC(C)CC1 (stereo not drawn)	3	-5
Cc1ccc(Sc2c(C)nn(S(=O)(=O)c3ccccc3[N+](=O)[O-])c2C)cc1	50*	1
CCN(CC)C(=O)Oc1c(I)cc(Cl)c2cccnc12	-1	-9
CCNC(=O)c1cncc(-c2cc(OC)ccc2OC)c1	-2	-1
Cc1ccc2c(c1)C1C=CCC1C(c1ccccc1Cl)N2 (stereo not drawn)	83*	-8
O=C(Nc1ccc(F)cc1)OCCN1CCCC12CCC(c1ccccc1)CC2 (stereo not drawn)	-15	-3
COc1ccc(C=C2Oc3c(ccc4c3CN(Cc3ccncc3)CO4)C2=O)c(OC)c1	49	-26
COc1ccc([N+](=O)[O-])cc1C1=N/C(=C/c2ccc(N(C)C)cc2)C(=O)O1	2	1
Cc1nnc2ccc(-c3cccc(NC(=O)CCSc4ccccc4)c3)nn12	14	-9
CCCC1=NN(c2ccccc2)C(=O)/C1=C\c1cc(Cl)c(O)c(OC)c1	66*	-6
C=CCN1N=C(NC(=O)c2cccc(Br)c2)SC=C1c1ccccc1	55*	-11
O=C1OC(c2ccc([N+](=O)[O-])cc2Cl)=N/C1=C\c1cccc([N+](=O)[O-])c1	3	0
CCOC1=NN(c2ccc([N+](=O)[O-])cc2)C(=O)/C1=C/c1ccccc1Cl	79*	-6
Oc1ccc(Br)cc1-c1nnc2ccc3ccccc3n12	10	-12
SMILES	mHTT CaM bind	Pf apPOL block
CCc1cc(-c2[nH]ncc2-c2ccc([N+](=O)[O-])cc2)c(O)cc1OC	95*	6
Cc1cc(C(=O)NCC(C)C)c2cc(Cl)ccc2n1	1	-3
CCC(C)C(=O)NCC1CCCO1 (stereo not drawn)	-6	.
CCc1nnc2ccc(-c3noc(Cc4ccc(Cl)cc4)n3)cn12	13	-3
COc1ccc(C2CC(O)(c3ccccc3)Oc3cc(OC)cc(OC)c32)cc1 (stereo not drawn)	92*	-3
O=C(Nc1c2c(nn1-c1ccc(Cl)cc1)CS(=O)(=O)C2)c1ccc(F)cc1	9	-1
COc1ccc(-c2cc3nc4c(c(=O)n3[nH]2)CCN(C(=O)CCc2ccccc2)C4)cc1	42	1
COc1cccc(C2C(=C(O)c3ccc(C)cc3)C(=O)C(=O)N2CCCn2ccnc2)c1OC (stereo not drawn)	0	-1
FC(F)(F)c1ccc(N2CCCCC2)c(NC(=S)Nc2cc(Cl)cc(Cl)c2)c1	.	4
COc1ccccc1C(=O)N1CCN(C(=O)C(c2ccccc2)c2ccccc2)CC1	21	-10
CCC(=O)Nc1nc(C)c(-c2csc(Nc3cc(C)ccn3)n2)s1	35	-3
Nn1cnn2c(SCC(=O)c3ccccc3)nnc12	2	25
O=C(NCc1cccnc1)c1csc2nc(-c3ccc(F)cc3)cn12	-8	-11
NC(=O)c1cc2ccccc2oc1=Nc1cccc(/C=C/C(=O)O)c1	-2	2
COc1cccc(NC(=O)C2CCCN(c3nnc4ccc(Cl)cn34)C2)c1 (stereo not drawn)	20	-4
CC1CCCCN1S(=O)(=O)c1ccc(C(=O)Nc2nc3c(s2)Cc2ccccc2-3)cc1 (stereo not drawn)	21	-5
Cc1ccnc(N2CCC(C(=O)NCC3CCN(Cc4cccc(Cl)c4)CC3)CC2)n1	7	4
O=C1NC(c2ccc3c(c2)OCO3)Nc2sc3c(c21)CCCC3 (stereo not drawn)	1	-8
Cc1nc2c(C(=O)NC3CCCCC3)cnn2c(C)c1Cc1ccccc1Cl	2	-2
N/C(CSc1nc(-c2ccccc2)c(-c2ccccc2)o1)=N/O	i	.
COc1cccc(NC2=C(n3nnc4ccccc43)C(=O)c3ccccc3C2=O)c1	8	-1
COc1ccc(C(=O)NC(c2ccc([N+](=O)[O-])cc2)c2cc(Cl)c3cccnc3c2O)cc1 (stereo not drawn)	14	-12
O=C(/C=C1\Sc2ccccc2NC1=O)NCCCN1CCN(c2ccc(F)cc2)CC1	74*	-17
Cc1ccc(S(=O)(=O)C(CN)c2cccs2)cc1 (stereo not drawn)	-16	69*
Cc1ccc2ncn(C3CCN(C(=O)COc4ccccc4)CC3)c2c1	-6	-5
SMILES	mHTT CaM bind	Pf apPOL block
Cn1cc(C(=O)NCCc2c[nH]c3ccccc23)c2[nH]c(=O)n(Cc3ccccc3)c(=O)c21	56*	5
O=C(c1cccs1)N1CCN=C1N1CCN(c2ccccc2F)CC1	1	-2
COc1cccc(C2NS(=O)(=O)N=C2N)c1 (stereo not drawn)	-1	-3
O=C(CCc1nc(-c2ccccn2)no1)NCc1ccc2c(c1)OCO2	.	0
O=C1C(Nc2cccc(C(F)(F)F)c2)=C(n2nnc3ccccc32)C(=O)c2ccccc21	1	0
COc1ccc(N2CCN(c3ncc4c(n3)CCN(Cc3ccc(F)cc3)C4)CC2)cc1	57*	-4
COC(=O)C1CN(Cc2ccccc2)CCS(=O)(=O)N1Cc1ccc(C(F)(F)F)cc1 (stereo not drawn)	87*	-2
COCCN=C1Nc2ccccc2NC12CCCN(C(=O)Nc1ccc(OC)cc1)C2 (stereo not drawn)	100*	-6
Cc1cccc(NC(=O)Nc2nccn(-c3ccc4c(c3)CCC4)c2=O)c1	0	0
COc1ccc(OC)c(N=Cc2c(C)[nH]n(-c3ccccc3)c2=O)c1	67*	0
Cc1cccc(N2CCN(C(=O)c3ccc(-c4cccnc4)nc3)CC2)c1C	64*	0
c1nc(N2CCNCC2)c2sc3nc(N4CCOCC4)c4c(c3c2n1)CCCC4	14	-10
Cc1ccc(C(=O)N2CCc3c(c(-c4nc(-c5ccc(F)cc5)no4)nn3C)C2)cc1F	2	0
O=C(Nc1ccc2oc(-c3ccncc3)nc2c1)C(c1ccccc1)c1ccccc1	38	2
CC1=NN2C(C1)c1ccccc1OC21C(=O)Nc2ccccc21 (stereo not drawn)	80*	-13

Bioassay records deposited in PubChem by University of Kansas High Throughput Screening Laboratory.
